The full list was thinned out, with hits kept by preference.
Tg IFNy HTS: T. gondii growth inhibition with IFN-gamma, primary screen, cell-based. Toxoplasma gondii growth in IFN-gamma-treated host cells; active compounds read low. 69,000 compounds, 3.8% hits. activity change, negative = inhibition, % (concentration not given with the values). AID 1259416, 2018; in the data active = activity change below about -70%, passing the limit was not always enough;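 note: host cells are HeLa cells infected with Toxoplasma gondii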
An asterisk follows results filed as active; i = inactive; ! = a repeat was not active.

SMILES	Tg IFNy HTS
Cc1ccccc1-c1ncc(-c2nccn2-c2ccc3n[nH]nc3c2)cn1	-4
COc1ccc(C(=O)Nc2ccc(-c3nc(-c4ccccc4)co3)cc2)cc1OC	8
Cc1ccc(CN2CCC3(CC2)CC(CC(=O)NC2CC2)c2ccccc2O3)o1 (centres undefined)	-28
O=C(CCn1cnc2cc(-c3noc(-c4cc5cc(Cl)ccc5[nH]4)n3)ccc21)N1CCCC1	11
COc1cccc(CC2=NOC(C(=O)N3CCC(Sc4ccc(F)cc4)CC3)C2)c1 (centres undefined)	12
COc1ccc2[nH]c3c(c2c1)CCN(C(=O)c1ccc(C)cc1)C31C(=O)Nc2ccccc21 (centres undefined)	-97*
COc1cc(N2CCC(N3CCN(C)CC3)CC2)ccc1Nc1ncc(Cl)c(Nc2ccccc2S(=O)(=O)C(C)C)n1	-83*
CCc1nnc(CN(CC)C(=O)c2ccc(-n3nc(C)cc3C)cc2)o1	7
COC(=O)c1cc(OC)c(OC)cc1NC(=O)Nc1ccc(OC)cc1OC	8
Cc1ccc(S(=O)(=O)Nc2ccc3c(c2)C(=O)N([C@H](C)CO)C[C@H](C)[C@@H](CN(C)S(=O)(=O)c2cccs2)OCCCC[C@@H](C)O3)cc1	-47
COc1cccc(NC(=O)Nc2ccc3c(c2)C(=O)N(C)C[C@@H](OC)[C@@H](C)CN[C@@H](C)CO3)c1	-67
CNC(=O)c1[nH]cnc1C(=O)Nc1ccc(N)cc1	-11
Nc1ncnc2c1c(-c1cccc(OCc3ccccc3)c1)cn2C1CC(CN2CCC2)C1 (centres undefined)	-85*
CC1CCN(S(=O)(=O)c2ccc3c(c2)CCC(=O)N3CC(=O)N(Cc2ccccc2)C(C)C)CC1	-81*
CSc1cccc(NC(=O)c2nnn(Cc3nc(-c4cccc(Cl)c4)oc3C)c2C)c1	88
CCN1CC2(CCN(C(=O)C3CCOCC3)CC2)COc2ccccc2S1(=O)=O	-2
CO[C@H]1CN(C)C(=O)c2cc(NC(=O)c3nc4ccccc4s3)ccc2OC[C@H](C)NC[C@H]1C	-111*
CC(=O)Nc1ccc2c(c1)CCC(=O)N2CC(C)C	17
CC1CCN(S(=O)(=O)c2ccc3c(c2)CCC(=O)N3CC(=O)Nc2ccc(Cl)cc2)CC1	-92*
O=C(CN1C(=O)CCc2cc(S(=O)(=O)N3CCCC3)ccc21)Nc1ccc(OC(F)(F)F)cc1	-25
O=C(c1cccnc1)N1CCOC2CC(COc3ccccn3)CC21 (centres undefined)	16
Cc1ccc(NC(=O)c2c(O)c3ccccc3n(-c3ccccc3)c2=O)c(C)c1	-11
COc1cc(C(=O)Nc2cc3c(cc2C(C)=O)OCO3)cc(OC)c1OC	30
COc1ccc(S(=O)(=O)Nc2ccc3c(c2)C(=O)N([C@@H](C)CO)C[C@@H](C)[C@@H](CN(C)S(=O)(=O)c2ccc(Cl)cc2)OCCCC[C@@H](C)O3)cc1	-137*
CC(C)c1noc(C(C)n2ccnc2-c2cnc(N3CCCC3)nc2)n1 (centres undefined)	4
SMILES	Tg IFNy HTS
CCOc1ccc(-c2nc3c(s2)CN(C(=O)Nc2ccccc2CC)CC3)cc1	-4
CCc1cnc(N2CC[C@@H]3[C@H]2CCN3c2nncs2)nc1	-5
Cc1cc(C[C@@H]2CCC[C@H]2NCC2CCCCC2)on1	5
CC(Cc1cn(CCCn2ccnc2)nn1)c1ccccc1 (centres undefined)	5
Cc1cccc(C)c1NC(=O)c1ccccc1NC(=O)CN(C)Cc1ccccn1	59
Cc1cc(C)c2c(CC(=O)N3CCOC(C(F)(F)F)C3)coc2c1C (centres undefined)	-4
CC(C)n1cnc2c(NCC3CC3)nc(C3CCN(C(=O)c4ccccc4)CC3)cc21	-82*
O=C(Cn1ccc(=O)[nH]c1=O)NC1CC2(CCOCC2)Oc2ccccc21 (centres undefined)	-37
Cc1cc(C)c(S(=O)(=O)NCCCn2ccnc2)c(C)c1	-36
Cc1ccc(S(=O)(=O)Nc2ccc3c(c2)C(=O)N([C@@H](C)CO)C[C@H](C)[C@@H](CN(C)Cc2ccc(C(F)(F)F)cc2)O3)cc1	-60
CC(C)n1ccnc1CN1CCC(CNC(=O)c2ccsc2)C1 (centres undefined)	-1
COc1cc(CNc2nc(-c3nnc(-c4ccc(C)cc4)o3)nc3ccccc23)cc(OC)c1OC	-46
Cn1c(=O)cc(C(=O)N2CCCC(O)(CO)CC2)c2ccccc21 (centres undefined)	6
CCCCC(=O)O[C@H]1CC[C@H]2[C@@H]3CCc4cc(O)ccc4[C@H]3CC[C@]12C	-35
COc1ccc(C(=O)N2CCc3c([nH]c4ccccc34)C2c2ccc(SC)cc2)cc1OC (centres undefined)	i
CC(C)n1nc(-c2ccc3oc(N)nc3c2)c2c(N)ncnc21	-83*
Cc1ccc(NC(=O)CCNS(=O)(=O)c2ccccc2)c(C(=O)c2ccccc2)c1	-1
CC[C@@H](Cn1nnc2ccccc2c1=O)NC(=O)Cc1ccccc1OC	-34
CN(C)C(=O)c1c2c(NCc3cccnc3)ncnc2n2ccccc12	-3
O=C1CCC(=O)N1CCS(=O)(=O)NCc1ccccc1-n1ccnc1	-9
c1ccc(C(c2ccccc2)c2n[nH]c3c2CNCC3)cc1	-49
CNc1cc(CC2CCN(C(C)=O)C2)ncn1 (centres undefined)	-7
CCn1c(C2CCCN(C(=O)Cn3nc4ccccc4n3)C2)nn(C)c1=O (centres undefined)	16
O=C(Cc1ccc(F)cc1)N1CCC2(CC1)COCCN(c1ncccn1)C2	-15
CC(C)CN1CC2CN(C(=O)c3cscn3)CC2C1 (centres undefined)	479
SMILES	Tg IFNy HTS
CCN1c2cc(C)ccc2-n2cccc2C12CCN(C(=O)NCc1ccc(F)cc1)CC2	-114*
COc1cccc2c(=O)c(C(=O)NCc3cccnc3)c[nH]c12	-8
CCCc1cc(C(=O)NCc2ccc(-c3ccnc4ncnn34)cc2)no1	6
CN1C(=O)CCC2C1CCN2C(=O)c1ccc2[nH]ccc2c1 (centres undefined)	-97*
Cc1ccc(C2(O)CCN(C(=O)C(C)Cn3cncn3)CC2)nc1 (centres undefined)	3
Cc1nsc(NC(=O)NCc2cccc(CN3CCCC3)c2)n1	0
Cc1ccsc1CN(C)C(=O)c1n[nH]c2ccccc12	37
O=C(O)Cc1sc(-c2ccc(Br)cc2)nc1-c1ccc(Br)cc1	-9
CN1CCN(CC#N)C2(CCN(C(=O)c3cccn3C)C2)C1=O (centres undefined)	238
Cc1ccc(NC(=O)Nc2ccc(C#N)cc2)cc1Cl	-71*
CCN1c2cc(F)ccc2C(=O)NC12CCN(C(=O)c1ccc3c(c1)OCO3)CC2	-40
FC(F)(F)c1ccnc(NCc2ccc3c(c2)OCO3)n1	51
COCCC(=O)c1cc(-c2ccn(-c3ccccc3)n2)n2ccccc12	89
COc1ccc(Cl)cc1C(=O)Nc1cccc2nonc12	26
O=C(NCc1ccco1)c1nc(Nc2ccc(F)cc2)c2ccccc2n1	-47
O=C(c1csnn1)N1CC[C@@H](c2ccc3c(c2)OCO3)[C@H](O)C1	-5
Cc1ccc(CNC(=O)c2nc(Nc3cccc(C)c3)c3ccccc3n2)cc1	-79*
COc1ncccc1-c1ccc(NC2CCCC2)nn1	-33
CC1CCN(c2ncnc3c2cnn3CC(=O)Nc2ccccc2F)CC1	237
CCOc1cccc(-c2noc(-c3nnn(Cc4nc(-c5cccc(C)c5)oc4C)c3C)n2)c1	-6
C1=C(c2cccs2)OC(c2cccs2)=CC1c1cccs1	7
CCc1cccc(NC(=O)c2nc(Nc3ccc(C)cc3)c3ccccc3n2)c1	88
CCCc1c(C(=O)Nc2ccc3ccccc3n2)cnn1-c1ccccc1	-37
C[C@@H]1CN(S(=O)(=O)c2cccc(F)c2)CC[C@@]12CCC(C(=O)NCC1CC1)O2 (some centres undefined)	4
Cc1ccc(C(=O)N2CCc3c([nH]c4ccccc34)C2c2cccc(C)c2)cc1 (centres undefined)	207
